Data on 22 molecules can be found in the supplement of paper PMC7156485.

± gives the standard deviation of the averaged measurements.

Conditions in all cases: concentration: 10 µM; 24 h
Assay [1] concerns HCC1569. The experiment in a line: cell number relative to DMSO (% of DMSO); higher = more cells (less growth inhibition / toxicity). The method, boiled down:
(§1)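 Using 384-well plates with 800 cells per well in RPMI plus 10% FBS, HCC1569 and TDF cells were exposed to compounds at 10 µM, in triplicate, for 24 h at 37 °C. Imaging of six fields per well at ×10 followed H1.0 and DAPI staining. The reported quantity, H1.0 nuclear intensity or cell number, is a median of replicates given as percent of the plate control, and HCC1569 values were smoothed for positional effects.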

Assay [2] has as its system TDF. Described as above. In a few lines: as §1
Assay [3] relates to TDF. The experiment in a line: H1.0 immunofluorescence intensity relative to DMSO (% of DMSO); higher = stronger H1.0 induction, active = 120 or more. The method, boiled down:
as §1

Assay [4] concerns HCC1569. Nature of the assay: H1.0 immunofluorescence intensity relative to DMSO (% of DMSO); higher = stronger H1.0 induction, active = 140 or more. The method, boiled down:
as §1
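For H1.0 immunofluorescence intensity relative to DMSO in this document: TDF is a line of transformed human dermal fibroblasts of mesenchymal origin.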
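For cell number relative to DMSO in this document: TDF denotes transformed human dermal fibroblasts of mesenchymal origin.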

With `COCc1c(C(C)C)nc(C(C)C)c(C=CC(O)CC(O)CC(=O)O)c1-c1ccc(F)cc1` (stereo not drawn) [Cerivastatin], the cell number in assay [1] was 97.3; in assay [2], 39. Further, the values for the H1.0 immunofluorescence intensity in assay [3] and in assay [4] were 166 (active) and 98.3 (inactive), respectively.

On to `CCCCCCCCCCCCCCCC(O)C(CO)NC(C)=O` (stereo not drawn) [C2 Dihydroceramide], for which the cell number worked out at 104 in assay [1] and 114 in assay [2]. Further, the H1.0 immunofluorescence intensity is 99.1 (inactive) in assay [3] and 97 (inactive) in assay [4].

Take `O=C(C1CCCCC1)N1CC(=O)N2CCc3ccccc3C2C1` (stereo not drawn) [Praziquantel]: the cell number came to 101 ± 4.6 in assay [1] and 103 ± 5.6 in assay [2]. Moreover, the figures for the H1.0 immunofluorescence intensity in assay [3] and in assay [4] were 94.8 (inactive) and 106 (inactive), respectively.

In the case of `CC(Cc1ccc(O)c(O)c1)(NN)C(=O)O` (stereo not drawn) [S-(-)-Carbidopa], the cell number in assay [1] is 106; in assay [2] it was 112. For the same molecule, the H1.0 immunofluorescence intensity in assay [3] is 91.7 (inactive); in assay [4], 90 (inactive).

In the case of `CCCCCCCCCCCC=CCCCCC(=O)O` [6(E)-Octadecenoic acid], the cell number in assay [1] turned out to be 100; in assay [2], 101. The H1.0 immunofluorescence intensity is 102 (inactive) in assay [3] and 89.5 (inactive) in assay [4].

Consider `CC1=C(C(=O)Nc2cc3cn[nH]c3cc2F)C(c2ccc(C(F)(F)F)cc2)CC(=O)N1` (stereo not drawn), for which the cell number in assay [1] worked out at 113; in assay [2] it was 98.5. The H1.0 immunofluorescence intensity in assay [3] was 87.8 (inactive); in assay [4] it was 107 (inactive).

Turning to `C=C(c1ccc(C(=O)O)cc1)c1cc2c(cc1C)C(C)(C)CCC2(C)C` [Bexarotene], the cell number in assay [1] was found to be 104; in assay [2] it was 103. For the same molecule, the H1.0 immunofluorescence intensity is 84 (inactive) in assay [3] and 111 (inactive) in assay [4].

Regarding `NC(Cn1ccc(=O)c(O)c1)C(=O)O` [L-Mimosine], the figures for the cell number in assay [1] and in assay [2] were 101 and 86.3, respectively. Besides, the H1.0 immunofluorescence intensity in assay [3] is 105 (inactive); in assay [4], 102 (inactive).

Turning to `CCCCCCCCC=CCCCCCCCC(=O)O` [9(E)-Octadecenoic acid], the cell number in assay [1] stood at 100; in assay [2], 108. Further, the H1.0 immunofluorescence intensity in assay [3] was 94.9 (inactive); in assay [4] it was 101 (inactive).

As to `O=c1c(O)c(-c2ccccc2O)oc2cc(O)cc(O)c12` [Datiscetin], the values for the cell number in assay [1] and in assay [2] were 101 and 106, respectively. In addition, the H1.0 immunofluorescence intensity is 92.1 (inactive) in assay [3] and 87.7 (inactive) in assay [4].

For `CCN(CC)CCOc1ccc(C(=C(Cl)c2ccccc2)c2ccccc2)cc1` [Clomiphene], the cell number in assay [1] stood at 99.9; in assay [2], 88.3. In addition, the H1.0 immunofluorescence intensity in assay [3] was 98 (inactive); in assay [4] it was 116 (inactive).

As for `NS(=O)(=O)c1ccc(-n2nc(C(F)(F)F)cc2-c2ccc(Cl)cc2)cc1`, the results for the cell number in assay [1] and in assay [2] were 90.5 and 104, respectively. The H1.0 immunofluorescence intensity in assay [3] is 90.5 (inactive); in assay [4], 90.7 (inactive).

In the case of `CCC(C)(C)c1ccc(CC(C)CN2CC(C)OC(C)C2)cc1` (stereo not drawn) [Amorolfine], the cell number turned out to be 94.1 in assay [1] and 98.9 in assay [2]. For the same molecule, the H1.0 immunofluorescence intensity was 94.6 (inactive) in assay [3] and 110 (inactive) in assay [4].

Turning to `Cc1ccc(C(=O)Nc2ccc(S(=O)(=O)[O-])c3cc(S(=O)(=O)[O-])cc(S(=O)(=O)[O-])c23)cc1NC(=O)c1cccc(NC(=O)Nc2cccc(C(=O)Nc3cc(C(=O)Nc4ccc(S(=O)(=O)[O-])c5cc(S(=O)(=O)[O-])cc(S(=O)(=O)[O-])c45)ccc3C)c2)c1.[Na+].[Na+].[Na+].[Na+].[Na+].[Na+]` [Suramin hexasodium], the cell number in assay [1] and in assay [2] was 101 throughout. For the same molecule, the H1.0 immunofluorescence intensity in assay [3] is 98.5 (inactive); in assay [4] it was 102 (inactive).

Turning to `COc1ccc2ccc(=O)oc2c1CC=C(C)C` [Osthole], the figures for the cell number in assay [1] and in assay [2] were 97.3 and 92.5, respectively. Also, the figures for the H1.0 immunofluorescence intensity in assay [3] and in assay [4] were 103 (inactive) and 99.9 (inactive), respectively.

On to `O=C1[N-]C(=O)C(c2ccccc2)(c2ccccc2)N1.[Na+]` [Phenytoin sodium], for which the figures for the cell number in assay [1] and in assay [2] were 99.9 and 111, respectively. The H1.0 immunofluorescence intensity is 99.8 (inactive) in assay [3] and 103 (inactive) in assay [4].

Turning to `CC(C)CC(NC(=O)C(O)C(N)Cc1ccccc1)C(=O)O.Cl` (stereo not drawn) [Bestatin hydrochloride], the cell number in assay [1] came out at 101; in assay [2] it was 104. The H1.0 immunofluorescence intensity in assay [3] is 96.3 (inactive); in assay [4], 99.6 (inactive).

`CN1CCCC1c1cccnc1.Cc1ccc(C(=O)OC(C(=O)O)C(OC(=O)c2ccc(C)cc2)C(=O)O)cc1` (stereo not drawn) [(+)-Nicotine (+)-di-p-toluoyl tartrate]: the cell number in assay [1] was 102; in assay [2], 109. Besides, the H1.0 immunofluorescence intensity is 88.1 (inactive) in assay [3] and 99.5 (inactive) in assay [4].

`CCCCCC(O)C=CC1C(=O)C=CC1CC=CCCCC(=O)O` (stereo not drawn) [Prostaglandin J2]: the cell number was found to be 99.8 in assay [1] and 99.5 in assay [2]. Also, the H1.0 immunofluorescence intensity in assay [3] is 89.3 (inactive); in assay [4] it was 100 (inactive).

Regarding `CCCCCC=CCC=CCC=CCC=CCCCC(=O)OC(CO)CO` [2-Arachidonoylglycerol], the cell number came out at 104 in assay [1] and 107 in assay [2]. Moreover, the H1.0 immunofluorescence intensity is 97.3 (inactive) in assay [3] and 99.5 (inactive) in assay [4].

In the case of `CC(=O)C1=C(O)C=C2Oc3c(C(C)=O)c(O)c(C)c(O)c3C2(C)C1=O` (single isomer, unassigned; (+)) [(+)-Usnic acid], the cell number in assay [1] came to 100; in assay [2] it was 109. Moreover, the H1.0 immunofluorescence intensity in assay [3] is 96.7 (inactive); in assay [4], 91.2 (inactive).

For `CCN(c1nc(N)c(C(=O)N=C(N)N)nc1Cl)C(C)C` [5-(N-Ethyl-N-isopropyl)amiloride], the cell number in assay [1] was 103; in assay [2], 95. The H1.0 immunofluorescence intensity in assay [3] was 97.2 (inactive); in assay [4], 91 (inactive).
